Records with an inconclusive call do not appear. Entries that show only a call come without a potency. The source made the active and inactive calls. The call rests on the fitted dose curve; in most records, active means well fitted cell-killing curve with a large enough effect in the repeat runs; inconclusive means weak or mixed curves, or effect the other way; inactive means flat fitted curve, though single readings scatter.
Potency means the concentration at half of the fitted maximal effect.

The experiment can be described thus: cAMP Responsive Elements (CRE) small molecule agonists, cell-based qHTS assay: qHTS cell viability counter screen (AID 2060914). Further: nearly all actives have a fitted effect of over 50% in size. As to conditions: CRE-bla HEK293T viability, CellTiter-Glo luminescence, 5 h; series mostly up to 92.4 µM. In short, it runs like this: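 Cytotoxicity was measured as ATP luminescence (CellTiter-Glo, 30 min at room temperature) in the same wells as the CRE-bla FRET read-out. HEK293T CRE-bla cells had 3 h compound exposure at 37C/5% CO2.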
For `CCOP(=O)(CN(CCO)CCO)OCC`, the Potency result was “inactive”.

For the molecule `Oc1cc(Cl)ccc1Oc1ccc(Cl)cc1Cl`, the Potency was 62.6 µM (active).

With `Cc1cc(OC(=O)N(C)C)nn1C(=O)N(C)C`, the Potency entry is “inactive”.

In the case of `CC(C)C#N`, the Potency result is “inactive”.

For `CCOC(=O)C(Cl)C(C)=O` (stereo not given), the Potency result is “inactive”.

As to `COc1ccccc1N1CCNCC1`, the Potency result was “inactive”.

Take `O=C(O)c1cc(I)cc(I)c1I`: the Potency result was “inactive”.

Regarding `CN(C)CCc1c[nH]c2ccccc12`, the Potency entry was “inactive”.

Take `CN(C)CCc1c[nH]c2ccc(O)cc12`: the Potency entry is “inactive”.

Consider `CC(C)(N)Cc1ccc(Cl)cc1`, for which the Potency entry is “inactive”.

For the molecule `CN1CCc2cc(Cl)c(O)cc2[C@H]2c3ccccc3CC[C@@H]21`, the Potency entry is “inactive”.

On to `C=CCBr`, for which the Potency entry was “inactive”.

Turning to `C#CC1(O)CCCCC1`, the Potency entry was “inactive”.

Consider `CCc1cc(C)cc(CC)c1-c1c(OC(=O)C(C)(C)C)n2n(c1=O)CCOCC2`, for which the Potency entry was “inactive”.

Consider `Cc1ccc(CCl)cc1`, for which the Potency result was “inactive”.

Turning to `O=C(O)C(O)C(O)C(=O)O` (stereo not given), the Potency result was “inactive”.

On to `CCOP(=S)(OCC)Oc1cnc2ccccc2n1`, for which the Potency result was “inactive”.

As to `CCC(=O)c1ccccc1`, the Potency entry is “inactive”.

Take `COCC(=O)N(c1c(C)cccc1C)C(C)C(=O)OC` (stereo not given): the Potency entry is “inactive”.

`SCc1ccco1`: the Potency entry is “inactive”.

As for `COC(=O)c1ccccc1CS(=O)(=O)NC(=O)Nc1nc(OC)cc(OC)n1`, the Potency result is “inactive”.

Turning to `O=[N+]([O-])c1ccc(CCl)cc1`, the Potency result was “inactive”.

With `C[C@@H]1CC[C@H]2[C@@H](C)C(=O)O[C@@H]3O[C@@]4(C)CC[C@@H]1[C@]32OO4`, the Potency result is “inactive”.

Regarding `Clc1cccc(Cl)c1Cl`, the Potency entry was “inactive”.

Take `COCCOCCO`: the Potency result is “inactive”.

In the case of `ClC1(Cl)C2(Cl)C3(Cl)C4(Cl)C(Cl)(Cl)C5(Cl)C3(Cl)C1(Cl)C5(Cl)C24Cl` (stereo not given), the Potency entry is “inactive”.

With `CCOP(=S)(OCC)OC(Cl)C(Cl)(Cl)Cl` (stereo not given), the Potency result is “inactive”.

For the molecule `CCCSP(=O)(OCC)Oc1ccc(Br)cc1Cl` (stereo not given), the Potency entry was “inactive”.

For `NC(=O)CF`, the Potency result is “inactive”.

With `[Cl][Hg][c]1ccccc1`, the Potency is 30.6 µM (active).

In the case of `OCCCBr`, the Potency result is “inactive”.

Consider `CC(=O)c1cc(C(C)(C)C)cc2c1CCC2(C)C`, for which the Potency entry is “inactive”.

As to `C[As+](C)(C)CC(=O)[O-]`, the Potency entry is “inactive”.

Consider `O=c1nc(O)n(Cl)c(=O)n1Cl`, for which the Potency result was “inactive”.

Take `CCCCOC(=O)c1ccccc1C(=O)OCc1ccccc1`: the Potency result is “inactive”.

In the case of `COc1ccc(CO)cc1`, the Potency entry is “inactive”.

Take `CCC1(CCC(C)C)C(=O)NC(=O)NC1=O`: the Potency entry is “inactive”.

For the molecule `Nc1ccc2ccccc2c1`, the Potency result is “inactive”.

As for `N#CN`, the Potency result is “inactive”.

As for `Clc1cccc(SC2CCNCC2)n1`, the Potency result was “inactive”.

These data come from PubChem BioAssay (Tox21).
